Test results from PubChem BioAssay AID1159580 (chemical genetic matrix, 2015).
Where “and” joins values, the source holds several entries; their conditions need not be identical. Equal values may be shown once. In all, about 5,500 compounds went through this assay and about 2,000 (36%) were called active. Inconclusive results (about 18%) are left out. Cut-off read from the data, not from the text of the source: active = normalized growth mostly below about 0.91 (no sharp cut-off); inconclusive = no clear call, values can overlap the other calls; inactive = mostly above about 0.92. The list shows a part of the results.

Test: chemical genetic growth profiling, strain panel (AID 1159580);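 note: tested at 20 µM; growth read once vehicle control cultures reached saturation at 30 °C; 1 = growth at the plate median or of vehicle wells; lower values mean less growth of the strain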
Conditions: growth OD
[1] = S. cerevisiae deletion strains, locus YDL101C, strain DUN1, stronger effect = lower value
[2] = S. cerevisiae deletion strains, locus YHR030C, strain SLT2, stronger effect = lower value
[3] = S. cerevisiae deletion strains, locus YHR079C, strain IRE1, stronger effect = lower value
[4] = S. cerevisiae deletion strains, locus YJL095W, strain BCK1, stronger effect = lower value
[5] = S. cerevisiae deletion strains, locus YJR066W, strain TOR1, stronger effect = lower value
[6] = S. cerevisiae deletion strains, locus YLR113W, strain HOG1, stronger effect = lower value
[7] = S. cerevisiae deletion strains, locus YNL183C, strain NPR1, stronger effect = lower value
[8] = S. cerevisiae deletion strains, locus YOR061W, strain CKA2, stronger effect = lower value
[9] = S. cerevisiae deletion strains, locus YOR231W, strain MKK1, stronger effect = lower value
[10] = S. cerevisiae deletion strains, locus YPL256C, strain CLN2, stronger effect = lower value

Measured: normalized growth

CCN(CC)CCNC(=O)COc1ccc(OC)cc1
inactive: S. cerevisiae deletion strains, locus YAL013W, strain DEP1, stronger effect = lower value 1 | S. cerevisiae deletion strains, locus YBR021W, strain FUR4, stronger effect = lower value 1.01 | S. cerevisiae deletion strains, locus YBR229C, strain ROT2, stronger effect = lower value 0.995 | S. cerevisiae deletion strains, locus YCL029C, strain bik1, stronger effect = lower value 0.983 | S. cerevisiae deletion strains, locus YDL035C, strain GPR1, stronger effect = lower value 1.02 | S. cerevisiae deletion strains, locus YDL074C, strain BRE1, stronger effect = lower value 0.989 | [1] 0.993 | S. cerevisiae deletion strains, locus YDL134C, strain PPH21, stronger effect = lower value 1.01 | S. cerevisiae deletion strains, locus YDL185W, strain tfp1, stronger effect = lower value 0.964 | S. cerevisiae deletion strains, locus YDL192W, strain arf1, stronger effect = lower value 0.995 | S. cerevisiae deletion strains, locus YDR101C, strain arx1, stronger effect = lower value 0.973 | S. cerevisiae deletion strains, locus YDR150W, strain NUM1, stronger effect = lower value 0.993 | S. cerevisiae deletion strains, locus YDR162C, strain NBP2, stronger effect = lower value 1.01 | S. cerevisiae deletion strains, locus YDR318W, strain mcm21, stronger effect = lower value 0.988 | S. cerevisiae deletion strains, locus YDR388W, stronger effect = lower value 0.997 | S. cerevisiae deletion strains, locus YDR502C, strain sam2, stronger effect = lower value 1.01 | S. cerevisiae deletion strains, locus YEL061C, strain CIN8, stronger effect = lower value 1 | S. cerevisiae deletion strains, locus YER110C, stronger effect = lower value 0.989 | S. cerevisiae deletion strains, locus YER155C, strain BEM2, stronger effect = lower value 0.998 | S. cerevisiae deletion strains, locus YER167W, strain BCK2, stronger effect = lower value 1.01 | S. cerevisiae deletion strains, locus YGL078C, strain dbp3, stronger effect = lower value 0.997 | S. cerevisiae deletion strains, locus YGL086W, strain mad1, stronger effect = lower value 1.02 | S. cerevisiae deletion strains, locus YGL248W, strain PDE1, stronger effect = lower value 0.995 | S. cerevisiae deletion strains, locus YGR078C, strain PAC10, stronger effect = lower value 0.992 | S. cerevisiae deletion strains, locus YGR135W, strain pre9, stronger effect = lower value 1.01 | S. cerevisiae deletion strains, locus YGR229C, strain SMI1, stronger effect = lower value 1.01 | S. cerevisiae deletion strains, locus YGR252W, strain gcn5, stronger effect = lower value 1.15 | [2] 0.995 and 0.975 | S. cerevisiae deletion strains, locus YHR079C, strain IRE1 (second series), stronger effect = lower value 0.986 | [3] 0.965 | S. cerevisiae deletion strains, locus YHR094C, strain hxt1, stronger effect = lower value 0.981 | S. cerevisiae deletion strains, locus YHR129C, strain ARP1, stronger effect = lower value 0.994 | S. cerevisiae deletion strains, locus YHR200W, strain rpn10, stronger effect = lower value 0.989 | S. cerevisiae deletion strains, locus YIL066C, strain RNR3, stronger effect = lower value 0.999 | S. cerevisiae deletion strains, locus YIL073C, strain SPO22, stronger effect = lower value 0.974 | S. cerevisiae deletion strains, locus YIL125W, strain kgd1, stronger effect = lower value 1 | S. cerevisiae deletion strains, locus YIR030C, strain dcg1, stronger effect = lower value 0.999 | [4] 0.983 and 0.978 | S. cerevisiae deletion strains, locus YJL134W, strain LCB3, stronger effect = lower value 0.994 | S. cerevisiae deletion strains, locus YJL168C, strain set2, stronger effect = lower value 0.981 | S. cerevisiae deletion strains, locus YJL187C, strain SWE1 (second series), stronger effect = lower value 0.984 | S. cerevisiae deletion strains, locus YJR043C, strain POL32, stronger effect = lower value 0.971 | [5] 0.939 | S. cerevisiae deletion strains, locus YJR075W, strain HOC1, stronger effect = lower value 0.983 | S. cerevisiae deletion strains, locus YKL009W, strain mrt4, stronger effect = lower value 1.02 | S. cerevisiae deletion strains, locus YKL068W, stronger effect = lower value 0.983 | S. cerevisiae deletion strains, locus YKL085W, strain MDH1 (second series), stronger effect = lower value 0.981 | S. cerevisiae deletion strains, locus YKL085W, strain MDH1, stronger effect = lower value 0.981 | S. cerevisiae deletion strains, locus YKL190W, strain CNB1, stronger effect = lower value 0.997 | S. cerevisiae deletion strains, locus YKR001C, strain vps1, stronger effect = lower value 1.02 | S. cerevisiae deletion strains, locus YLR039C, strain RIC1, stronger effect = lower value 1.06 | S. cerevisiae deletion strains, locus YLR058C, strain SHM2, stronger effect = lower value 1 | S. cerevisiae deletion strains, locus YLR102C, strain apc9, stronger effect = lower value 0.991 | [6] 0.969 | S. cerevisiae deletion strains, locus YLR262C, strain YPT6, stronger effect = lower value 1.05 | S. cerevisiae deletion strains, locus YLR268W, strain sec22, stronger effect = lower value 0.96 | S. cerevisiae deletion strains, locus YLR330W, strain CHS5, stronger effect = lower value 0.989 | S. cerevisiae deletion strains, locus YLR342W, strain FKS1 (second series), stronger effect = lower value 1.06 | S. cerevisiae deletion strains, locus YLR371W, strain rom2, stronger effect = lower value 0.99 | S. cerevisiae deletion strains, locus YLR418C, strain cdc73, stronger effect = lower value 1.01 | S. cerevisiae deletion strains, locus YML016C, strain PPZ1, stronger effect = lower value 1.01 | S. cerevisiae deletion strains, locus YML032C, strain rad52, stronger effect = lower value 0.97 | S. cerevisiae deletion strains, locus YML124C, strain tub3, stronger effect = lower value 0.996 | S. cerevisiae deletion strains, locus YMR078C, strain ctf18, stronger effect = lower value 0.978 | S. cerevisiae deletion strains, locus YMR223W, strain ubp8, stronger effect = lower value 1.04 | S. cerevisiae deletion strains, locus YMR263W, strain SAP30, stronger effect = lower value 0.982 | S. cerevisiae deletion strains, locus YMR307W, strain GAS1, stronger effect = lower value 1.05 | S. cerevisiae deletion strains, locus YNL067W, strain RPL9B, stronger effect = lower value 0.97 | S. cerevisiae deletion strains, locus YNL128W, strain TEP1, stronger effect = lower value 0.994 | S. cerevisiae deletion strains, locus YNL153C, strain GIM3, stronger effect = lower value 0.988 | [7] 0.937 | S. cerevisiae deletion strains, locus YNL233W, strain BNI4, stronger effect = lower value 1.01 | S. cerevisiae deletion strains, locus YNL250W, strain rad50, stronger effect = lower value 0.993 | S. cerevisiae deletion strains, locus YNL271C, strain bni1, stronger effect = lower value 0.987 | S. cerevisiae deletion strains, locus YNL298W, strain CLA4, stronger effect = lower value 0.993 | S. cerevisiae deletion strains, locus YNL307C, strain MCK1, stronger effect = lower value 0.999 | S. cerevisiae deletion strains, locus YNL322C, strain KRE1, stronger effect = lower value 0.992 | S. cerevisiae deletion strains, locus YNR052C, strain pop2, stronger effect = lower value 0.984 | S. cerevisiae deletion strains, locus YOL006C, strain TOP1, stronger effect = lower value 1.01 | S. cerevisiae deletion strains, locus YOL012C, strain htz1 0.754 | S. cerevisiae deletion strains, locus YOL147C, strain pex11, stronger effect = lower value 0.997 | [8] 1.01 | S. cerevisiae deletion strains, locus YOR069W, strain VPS5, stronger effect = lower value 0.998 | S. cerevisiae deletion strains, locus YOR136W, strain idh2, stronger effect = lower value 1.01 | S. cerevisiae deletion strains, locus YOR144C, strain elg1, stronger effect = lower value 0.998 | S. cerevisiae deletion strains, locus YOR184W, strain ser1, stronger effect = lower value 0.983 | [9] 0.964 | S. cerevisiae deletion strains, locus YOR316C, strain cot1, stronger effect = lower value 0.981 | S. cerevisiae deletion strains, locus YPL055C, strain LGE1, stronger effect = lower value 0.949 | S. cerevisiae deletion strains, locus YPL241C, strain CIN2, stronger effect = lower value 1.01 | [10] 0.972 | S. cerevisiae deletion strains, locus YPR119W, strain clb2, stronger effect = lower value 0.99 | S. cerevisiae deletion strains, locus YPR141C, strain kar3, stronger effect = lower value 0.992 | S. cerevisiae deletion strains, locus YPR163C, strain tif3, stronger effect = lower value 0.994 | S. cerevisiae deletion strains, locus YPR167C, strain met16, stronger effect = lower value 0.975 | S. cerevisiae deletion strains, strain wtn01, stronger effect = lower value 0.962 | S. cerevisiae strains, strain wild type, stronger effect = lower value 1

NNC(=O)COc1ccc(C2SCCS2)cc1
inactive: S. cerevisiae deletion strains, locus YBL105C, strain PKC1, stronger effect = lower value 0.962 | S. cerevisiae deletion strains, locus YBR135W, strain CKS1, stronger effect = lower value 0.954 | S. cerevisiae deletion strains, locus YBR136W, strain MEC1, stronger effect = lower value 0.986 | S. cerevisiae deletion strains, locus YBR160W, strain CDC28, stronger effect = lower value 0.96 | S. cerevisiae deletion strains, locus YDL017W, strain CDC7, stronger effect = lower value 0.971 | S. cerevisiae deletion strains, locus YDL028C, strain MPS1, stronger effect = lower value 0.964 | S. cerevisiae deletion strains, locus YDL108W, strain KIN28, stronger effect = lower value 0.97 | S. cerevisiae deletion strains, locus YDR052C, strain DBF4, stronger effect = lower value 0.969 | S. cerevisiae deletion strains, locus YDR226W, strain ADK1, stronger effect = lower value 0.962 | S. cerevisiae deletion strains, locus YFR003C, strain YPI1, stronger effect = lower value 0.974 | S. cerevisiae deletion strains, locus YFR028C, strain CDC14, stronger effect = lower value 0.973 | S. cerevisiae deletion strains, locus YIL147C, strain SLN1, stronger effect = lower value 0.969 | S. cerevisiae deletion strains, locus YJR016C, strain ILV3, stronger effect = lower value 0.939 | S. cerevisiae deletion strains, locus YKL193C, strain SDS22, stronger effect = lower value 0.927 | S. cerevisiae deletion strains, locus YMR001C, strain CDC5, stronger effect = lower value 0.95 | S. cerevisiae deletion strains, locus YNL006W, strain LST8, stronger effect = lower value 0.945 | S. cerevisiae deletion strains, locus YNL161W, strain CBK1, stronger effect = lower value 0.941 | S. cerevisiae deletion strains, locus YNL222W, strain SSU72, stronger effect = lower value 0.934 | S. cerevisiae deletion strains, locus YOR329C, strain SCD5, stronger effect = lower value 0.972 | S. cerevisiae deletion strains, locus YPL209C, strain IPL1, stronger effect = lower value 0.965 | S. cerevisiae deletion strains, locus YPR025C, strain CCL1, stronger effect = lower value 0.954
active: [1] 0.337 | S. cerevisiae deletion strains, locus YDL214C, strain PRR2, stronger effect = lower value 0.16 | S. cerevisiae deletion strains, locus YDR477W, strain SNF1, stronger effect = lower value 0.197 | S. cerevisiae deletion strains, locus YER123W, strain YCK3, stronger effect = lower value 0.148 | S. cerevisiae deletion strains, locus YER133W, strain GLC7, stronger effect = lower value 0.4 | S. cerevisiae deletion strains, locus YFR019W, strain FAB1, stronger effect = lower value 0.144 | S. cerevisiae deletion strains, locus YGR040W, strain KSS1, stronger effect = lower value 0.233 | S. cerevisiae deletion strains, locus YGR052W, strain FMP48, stronger effect = lower value 0.152 | S. cerevisiae deletion strains, locus YGR092W, strain DBF2, stronger effect = lower value 0.13 | [2] 0.104 | [3] 0.127 | S. cerevisiae deletion strains, locus YHR082C, strain KSP1, stronger effect = lower value 0.188 | S. cerevisiae deletion strains, locus YHR205W, strain SCH9, stronger effect = lower value 0.162 | [4] 0.128 | S. cerevisiae deletion strains, locus YJL157C, strain FAR1, stronger effect = lower value 0.163 | S. cerevisiae deletion strains, locus YJR066W, strain TOR1 (second series), stronger effect = lower value 0.156 | [5] 0.159 | S. cerevisiae deletion strains, locus YKL048C, strain ELM1, stronger effect = lower value 0.215 | S. cerevisiae deletion strains, locus YKL067W, strain YNK1, stronger effect = lower value 0.141 | S. cerevisiae deletion strains, locus YKL101W, strain HSL1, stronger effect = lower value 0.153 | S. cerevisiae deletion strains, locus YKL203C, strain TOR2, stronger effect = lower value 0.209 | [6] 0.171 | S. cerevisiae deletion strains, locus YLR133W, strain CKI1, stronger effect = lower value 0.194 | S. cerevisiae deletion strains, locus YLR403W, strain SFP1, stronger effect = lower value 0.152 | S. cerevisiae deletion strains, locus YML070W, strain DAK1, stronger effect = lower value 0.145 | S. cerevisiae deletion strains, locus YMR205C, strain PFK2 (second series), stronger effect = lower value 0.151 | S. cerevisiae deletion strains, locus YMR277W, strain FCP1, stronger effect = lower value 0.85 | S. cerevisiae deletion strains, locus YNL020C, strain ARK1, stronger effect = lower value 0.195 | [7] 0.187 | S. cerevisiae deletion strains, locus YNL207W, strain RIO2, stronger effect = lower value 0.829 | S. cerevisiae deletion strains, locus YNL307C, strain MCK1 (second series), stronger effect = lower value 0.157 | S. cerevisiae deletion strains, locus YOL136C, strain PFK27, stronger effect = lower value 0.159 | [8] 0.115 | S. cerevisiae deletion strains, locus YOR119C, strain RIO1, stronger effect = lower value 0.183 | [9] 0.159 | S. cerevisiae deletion strains, locus YPL031C, strain PHO85, stronger effect = lower value 0.201 | S. cerevisiae deletion strains, locus YPL153C, strain RAD53, stronger effect = lower value 0.181 | S. cerevisiae deletion strains, locus YPL204W, strain HRR25, stronger effect = lower value 0.234 | [10] 0.173 | S. cerevisiae deletion strains, locus YPR106W, strain ISR1, stronger effect = lower value 0.575 | S. cerevisiae deletion strains, locus YPR111W, strain DBF20, stronger effect = lower value 0.608 | S. cerevisiae deletion strains, strain NNK1, stronger effect = lower value 0.24
